The test deals with Trichuris muris adult worms. As to the kind of experiment: mean motility score (Paragon pixel variance) of adult worms (arbitrary units); higher = more motile worms, i.e. less anthelmintic effect; extreme values may be limits of the assay. The conditions noted are these: 100 µM; 24 h. The procedure, abridged:
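Each drug was tested with three worms in three wells, run over three separate occasions and vehicle and positive controls included. The worms were single adult Trichuris muris from infected NOD SCID mice, held for 24 h at 37°C and 5% CO2 in 100 μL RPMI-1640 with antibiotics and drug at 100 μM (1% v/v DMSO) in 96-well plates. Motility score was derived by Paragon pixel-variance analysis of films from an automated phenotyping platform and averaged over replicate wells.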
On to `CCc1c2c(nc3ccc(OC(=O)N4CCC(N5CCCCC5)CC4)cc13)-c1cc3c(c(=O)n1C2)COC(=O)[C@]3(O)CC` [irinotecan], for which the mean motility score was 2280.
The result for `CCN(CC)CCNC(=O)c1c(C)[nH]c(/C=C2\C(=O)Nc3ccc(F)cc32)c1C` [sunitinib] reads 531; that for `CC(C)(C)c1nc(-c2cccc(NS(=O)(=O)c3c(F)cccc3F)c2F)c(-c2ccnc(N)n2)s1` [dabrafenib], 6; that for `O=C1NCCN1CCN1CCC(c2cn(-c3ccc(F)cc3)c3ccc(Cl)cc23)CC1` [sertindole], 0.
Turning to `C(=C\c1ccccc1)/CN1CCN(C(c2ccccc2)c2ccccc2)CC1` [cinnarizine], the mean motility score came out at 1640.
On to `CC(C)(Oc1ccc(C2CC2(Cl)Cl)cc1)C(=O)O` (stereo not drawn) [ciprofibrate], for which the mean motility score turned out to be 2070.
The result for `CN(Cc1cnc2nc(N)nc(N)c2n1)c1ccc(C(=O)N[C@@H](CCC(=O)O)C(=O)O)cc1` [methotrexate] reads 3700; that for `CC1CCc2c(N3CCC(O)CC3)c(F)cc3c(=O)c(C(=O)O)cn1c23` (stereo not drawn) [nadifloxacin], 2660.
In turn, `CN(C)CCCOc1nn(Cc2ccccc2)c2ccccc12.Cl` [benzydamine hydrochloride] returned a mean motility score of 3530.
`CCN1CCN(c2cc(-c3ccc(F)cc3)c3c(n2)CCCCCC3)CC1` [blonanserin] returned a mean motility score of 3080.
`c1ccc2c(CC3=NCCN3)cccc2c1` [naphazoline] registered a mean motility score of 4300.
`CC(C)O` [isopropyl alcohol]: the mean motility score is 2760.
On to `CC(=O)OC[C@H]1O[C@@H](n2ncc(=O)[nH]c2=O)[C@H](OC(C)=O)[C@@H]1OC(C)=O` [azaribine], for which the mean motility score was determined as 3970.

Source of the values: the supplement of paper PMC10503962.
